# Assay results as given in PubChem BioAssay (Tox21).
# Records with an inconclusive call do not appear. Where a call stands in place of a potency, no number is given. The source made the active and inactive calls. Unless noted, calls come from the whole dose curve; as a rule, active = well fitted curve in the direction sought with a large enough effect in the repeat runs; inconclusive = weak or mixed curves; inactive = no such curve, though single readings can be large; an effect the other way counts as inactive or inconclusive.
# Tests used:
# [1] = qHTS assay to identify small molecule antagonists of the glucocorticoid receptor (GR) signaling pathway - cell viability counter screen (AID 720693); note: nearly all actives have a fitted effect of over 55% in size
# [2] = qHTS assay for identifying genotoxic compounds that show differential cytotoxicity against isogenic chicken DT40 cell lines with known DNA damage response pathways - wild type cell line (AID 743012); note: nearly all actives have a fitted effect of over 60% in size; note: potency is the fitted concentration of half-maximal effect
# Summary of the method: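 Endpoint: CellTiter-Glo luminescence, 30 min RT. Cells: wild type DT40, 300/well. Exposure: compounds in DMSO, 40 h, 37 C/5% CO2, after ~0.5 h pre-incubation.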
# [3] = qHTS assay for identifying genotoxic compounds that show differential cytotoxicity against isogenic chicken DT40 cell lines with known DNA damage response pathways - Rev3 mutant cell line (AID 743014); note: nearly all actives have a fitted effect of over 55% in size; note: potency is the fitted concentration of half-maximal effect
# [4] = qHTS assay for identifying genotoxic compounds that show differential cytotoxicity against isogenic chicken DT40 cell lines with known DNA damage response pathways - Rad54/Ku70 mutant cell line (AID 743015); note: nearly all actives have a fitted effect of over 60% in size; note: potency is the fitted concentration of half-maximal effect
# [5] = qHTS assay to identify small molecule antagonists of the androgen receptor (AR) signaling pathway - cell viability counter screen (AID 743033; note: nearly all actives have a fitted effect of over 45% in size)
# [6] = qHTS assay to identify small molecule antagonists of the androgen receptor (AR) signaling pathway using the MDA cell line - cell viability counter screen (AID 743041; note: nearly all actives have a fitted effect of over 45% in size)
# Summary of the method: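 qHTS viability read-out; MDA-kb2 AR-luc; R1881-stimulated; 16 h exposure at 37C, 0% CO2; CellTiter-Fluor, 30 min; fluorescence intensity.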
# [7] = qHTS assay to identify small molecule antagonists of the thyroid receptor (TR) signaling pathway - cell viability counter screen (AID 743064); note: nearly all actives have a fitted effect of over 50% in size
# Summary of the method: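 Viability of T3-stimulated (1 nM final) GH3.TRE-Luc cells is measured by CellTiter-Fluor fluorescence after 23.5 h compound exposure at 37 °C plus 30 min reagent incubation.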
# [8] = qHTS assay to identify small molecule antagonists of the thyroid receptor (TR) signaling pathway (AID 743065); note: series mostly up to about 70 µM; nearly all actives have a fitted effect of over 55% in size
# Summary of the method: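 GH3.TRE-Luc rat pituitary cells carrying two TR response elements driving luciferase were plated for 4 h, given compound plus 1 nM T3 (final), and incubated 23.5 h at 37 C. ONE-Glo luminescence measured reporter inhibition; CellTiter-Fluor fluorescence tracked cytotoxicity.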
# [9] = tested on: thyroid hormone receptor (rat, GH3 cells); assay: qHTS assay to identify small molecule agonists of the thyroid receptor (TR) signaling pathway (AID 743066; calls by dose curve)
# [10] = qHTS assay to identify small molecule antagonists of the estrogen receptor alpha (ER-alpha) signaling pathway - cell viability counter screen (AID 743074; calls by dose curve; note: nearly all actives have a fitted effect of over 45% in size)
# [11] = target: Estrogen receptor (Homo sapiens) (UniProt P03372); assay: qHTS assay to identify small molecule agonists of the estrogen receptor alpha (ER-alpha) signaling pathway (AID 743075; calls by dose curve)
# [12] = target: Estrogen receptor (Homo sapiens) (UniProt P03372); assay: qHTS assay to identify small molecule agonists of the estrogen receptor alpha (ER-alpha) signaling pathway using the BG1 cell line (AID 743079); note: nearly all actives have a fitted effect of over 20% in size; note: potency is the fitted concentration of half-maximal effect
# [13] = qHTS assay to identify small molecule antagonists of the estrogen receptor alpha (ER-alpha) signaling pathway using the BG1 cell line (AID 743080; calls by dose curve;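 note: BG1 cells stimulated with 17beta-estradiol alongside compound; series mostly up to about 70 µM; nearly all actives have a fitted effect of over 25% in size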)
# Summary of the method: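 Quantitative HTS on the Tox21 10K library: BG1 cells with endogenous ER-alpha and ERE-luciferase reporter, 17beta-estradiol stimulation, 21.5 h compound exposure, luminescence endpoint with parallel fluorescence cytotoxicity counter-read.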
# [14] = qHTS assay to identify small molecule antagonists of the estrogen receptor alpha (ER-alpha) signaling pathway using the BG1 cell line - cell viability counter screen (AID 743081);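 note: compound given together with 17beta-estradiol as the ER stimulus; series mostly up to about 70 µM; nearly all actives have a fitted effect of over 45% in size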
# [15] = target: Aromatase (Homo sapiens) (UniProt P11511); assay: qHTS assay to identify aromatase inhibitors (AID 743083); note: series mostly up to about 70 µM; nearly all actives have a fitted effect of over 55% in size
# [16] = target: Estrogen receptor (Homo sapiens) (UniProt P03372); assay: qHTS assay to identify small molecule antagonists of the estrogen receptor alpha (ER-alpha) signaling pathway (AID 743069; active = well fitted curve in the direction sought with a large enough effect in the signal ratio in the repeat runs, not every such curve was filed as active; the % refers to the signal ratio)
# Summary of the method: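 Screening used a UAS-driven beta-lactamase reporter integrated into HEK293 cells expressing ER-alpha, stimulated with 17beta-estradiol alongside test compounds over 18 hr at 37C; signal came from LiveBLAzer B/G FRET fluorescence.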
# [17] = target: Androgen receptor (Homo sapiens) (UniProt P10275); assay: qHTS assay to identify small molecule antagonists of the androgen receptor (AR) signaling pathway (AID 743035; active = well fitted inhibition curve with a large enough effect in the signal ratio in the repeat runs, not every such curve was filed as active; the % refers to the signal ratio)
# Summary of the method: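 R1881 agonist challenge of a HEK293 UAS-beta-lactamase AR reporter line in the presence of compound (16 h, 37C); signal taken as FRET fluorescence after 2 h with LiveBLAzer B/G substrate at room temperature.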
# [18] = target: Androgen receptor (Homo sapiens) (UniProt P10275); assay: qHTS assay to identify small molecule agonists of the androgen receptor (AR) signaling pathway (AID 743036; active = well fitted activation curve with a large enough effect in the signal ratio in the repeat runs, with a control signal flat, not every such curve was filed as active; the % refers to the signal ratio)
# Summary of the method: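 Screening used 2,000 AR-bla HEK293 cells per well, treated 16 h at 37C with test compounds in DMSO alongside positive and DMSO-only controls; beta-lactamase activity was then read by LiveBLAzer B/G FRET fluorescence after 2 h at room temperature.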
# [19] = target: Androgen receptor (Homo sapiens) (UniProt P10275); assay: qHTS assay to identify small molecule agonists of the androgen receptor (AR) signaling pathway using the MDA cell line (AID 743040; note: nearly all actives have a fitted effect of over 20% in size)
# Summary of the method: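 Agonist activity is measured as luciferase luminescence in human MDA-kb2 cells whose MMTV reporter responds to both AR and GR. Compounds in DMSO incubate 16 h at 37C, 0% CO2, and ONE-Glo is read after 30 min.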
# [20] = target: Androgen receptor (Homo sapiens) (UniProt P10275); assay: qHTS assay to identify small molecule antagonists of the androgen receptor (AR) signaling pathway using the MDA cell line (AID 743042; note: nearly all actives have a fitted effect of over 55% in size)
# Summary of the method: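 MDA-kb2 cells (human breast carcinoma, stably carrying an MMTV-luciferase reporter responsive to AR and GR) were plated at 3,000 cells/well and preincubated 5 hr at 37C, then given compound plus R1881 agonist for 16 h. ONE-Glo luminescence was read.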
# Androgen receptor (Homo sapiens), sequence (P10275 whole entry, looked up): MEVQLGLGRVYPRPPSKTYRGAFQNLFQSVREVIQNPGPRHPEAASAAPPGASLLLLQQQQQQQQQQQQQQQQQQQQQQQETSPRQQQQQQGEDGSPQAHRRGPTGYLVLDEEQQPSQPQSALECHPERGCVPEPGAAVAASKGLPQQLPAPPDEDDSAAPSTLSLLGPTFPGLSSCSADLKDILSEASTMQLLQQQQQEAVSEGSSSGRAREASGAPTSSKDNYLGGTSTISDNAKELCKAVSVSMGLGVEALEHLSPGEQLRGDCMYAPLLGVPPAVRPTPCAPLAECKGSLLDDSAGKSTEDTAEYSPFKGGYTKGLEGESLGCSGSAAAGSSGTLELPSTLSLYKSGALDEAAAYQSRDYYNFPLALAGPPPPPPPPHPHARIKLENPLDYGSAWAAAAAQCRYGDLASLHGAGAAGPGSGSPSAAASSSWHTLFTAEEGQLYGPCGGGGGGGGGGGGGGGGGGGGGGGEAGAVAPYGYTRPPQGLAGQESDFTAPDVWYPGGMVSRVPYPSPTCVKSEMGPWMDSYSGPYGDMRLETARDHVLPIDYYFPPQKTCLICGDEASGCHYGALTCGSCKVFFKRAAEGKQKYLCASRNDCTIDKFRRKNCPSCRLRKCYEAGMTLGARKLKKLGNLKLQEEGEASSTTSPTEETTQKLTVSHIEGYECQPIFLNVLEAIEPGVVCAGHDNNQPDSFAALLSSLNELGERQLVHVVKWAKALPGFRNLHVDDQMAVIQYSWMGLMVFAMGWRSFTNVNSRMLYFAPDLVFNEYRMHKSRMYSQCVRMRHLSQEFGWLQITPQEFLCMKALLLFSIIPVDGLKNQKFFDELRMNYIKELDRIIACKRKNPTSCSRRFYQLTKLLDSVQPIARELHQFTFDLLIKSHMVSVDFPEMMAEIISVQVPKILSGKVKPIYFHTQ
# Aromatase (Homo sapiens), sequence (P11511 whole entry, looked up): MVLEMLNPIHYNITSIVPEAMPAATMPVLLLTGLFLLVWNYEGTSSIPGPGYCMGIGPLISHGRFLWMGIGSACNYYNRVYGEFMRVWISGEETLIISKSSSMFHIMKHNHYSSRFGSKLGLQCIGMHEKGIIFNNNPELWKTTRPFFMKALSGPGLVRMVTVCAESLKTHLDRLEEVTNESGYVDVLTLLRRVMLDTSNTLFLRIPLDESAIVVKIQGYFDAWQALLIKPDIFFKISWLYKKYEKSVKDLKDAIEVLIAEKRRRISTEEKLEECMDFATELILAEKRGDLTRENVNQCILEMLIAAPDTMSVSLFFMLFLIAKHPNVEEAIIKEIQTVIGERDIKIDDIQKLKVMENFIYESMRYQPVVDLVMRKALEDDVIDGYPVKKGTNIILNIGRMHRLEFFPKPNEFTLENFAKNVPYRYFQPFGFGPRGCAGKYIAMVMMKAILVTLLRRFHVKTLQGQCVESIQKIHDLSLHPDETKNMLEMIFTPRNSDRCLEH
# Estrogen receptor (Homo sapiens), sequence (P03372 whole entry, looked up): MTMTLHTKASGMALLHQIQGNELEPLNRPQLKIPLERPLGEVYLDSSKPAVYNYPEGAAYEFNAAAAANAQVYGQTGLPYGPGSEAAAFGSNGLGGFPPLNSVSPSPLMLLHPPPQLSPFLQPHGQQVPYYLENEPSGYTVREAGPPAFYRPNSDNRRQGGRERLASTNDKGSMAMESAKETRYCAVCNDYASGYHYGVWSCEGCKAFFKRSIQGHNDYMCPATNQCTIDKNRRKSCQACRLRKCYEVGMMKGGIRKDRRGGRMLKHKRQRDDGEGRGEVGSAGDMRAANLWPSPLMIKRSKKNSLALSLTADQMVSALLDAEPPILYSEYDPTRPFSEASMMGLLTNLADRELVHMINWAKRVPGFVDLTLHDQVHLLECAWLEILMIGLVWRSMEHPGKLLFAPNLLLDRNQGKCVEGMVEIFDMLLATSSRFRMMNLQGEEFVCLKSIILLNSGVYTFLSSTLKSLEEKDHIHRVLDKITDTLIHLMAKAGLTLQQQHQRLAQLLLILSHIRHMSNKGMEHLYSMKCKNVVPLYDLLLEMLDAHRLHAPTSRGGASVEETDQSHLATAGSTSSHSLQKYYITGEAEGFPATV
Structure (SMILES),outcome [1],Potency [2],Potency [3],Potency [4],outcome [5],outcome [6],Potency [7],Potency [8],Potency [9],Potency [10],Potency [11],Potency [12],Potency [13],outcome [14],Potency [15],outcome [16],outcome [17],outcome [18],outcome [19],outcome [20]
Cc1cc(O)c(Cl)cc1C,inactive,inactive,inactive,inactive,inactive,inactive,inactive,inactive,inactive,inactive,inactive,inactive,inactive,inactive,inactive,–,–,–,–,–
CCOC(=O)CC(C(C)=O)C(C)=O,inactive,inactive,inactive,inactive,inactive,inactive,inactive,inactive,inactive,inactive,inactive,inactive,inactive,inactive,inactive,inactive,–,–,–,–
N[C@H]1C(O)O[C@H](CO)[C@@H](O)[C@@H]1O (stereo not given in full),inactive,inactive,inactive,inactive,inactive,inactive,inactive,inactive,inactive,inactive,inactive,0.531 µM (active),–,inactive,inactive,inactive,inactive,inactive,inactive,inactive
CC(O)C(CO)C(C)O (stereo not given),inactive,inactive,inactive,inactive,inactive,inactive,inactive,inactive,inactive,inactive,inactive,inactive,inactive,inactive,inactive,inactive,inactive,inactive,inactive,inactive
C=COCCCCO,inactive,inactive,inactive,inactive,inactive,inactive,inactive,inactive,inactive,inactive,inactive,inactive,inactive,inactive,inactive,inactive,–,–,–,–
C[C@@H]1CC[C@@]2(OC1)O[C@H]1C[C@H]3[C@@H]4CC[C@H]5C[C@@H](O)CC[C@]5(C)[C@H]4CC(=O)[C@]3(C)[C@H]1[C@@H]2C,inactive,inactive,inactive,inactive,inactive,inactive,inactive,inactive,inactive,inactive,inactive,inactive,inactive,inactive,inactive,inactive,–,–,–,–
CC[N+](C)(CC)CC,inactive,inactive,inactive,inactive,inactive,inactive,inactive,inactive,inactive,inactive,–,–,–,inactive,inactive,–,–,–,–,–
CC(CC(=O)Cl)CC(C)(C)C (stereo not given),inactive,inactive,inactive,inactive,inactive,inactive,inactive,inactive,inactive,inactive,inactive,inactive,–,inactive,inactive,inactive,–,–,–,–
CC(=O)Oc1ccc(C(C)=O)cc1,inactive,inactive,inactive,inactive,inactive,inactive,inactive,inactive,inactive,–,inactive,inactive,inactive,inactive,inactive,–,–,–,–,–
CC[C@@]1(c2ccccc2)NC(=O)N(C)C1=O,inactive,inactive,inactive,inactive,inactive,inactive,inactive,inactive,inactive,inactive,inactive,inactive,inactive,inactive,inactive,inactive,–,–,–,–
Cc1ccc(Br)cc1,inactive,inactive,inactive,inactive,inactive,inactive,inactive,inactive,inactive,inactive,inactive,inactive,inactive,inactive,inactive,inactive,–,–,–,–
CC(C)(C)OC(=O)c1ccccc1C(=O)O,inactive,inactive,inactive,inactive,inactive,inactive,inactive,inactive,inactive,inactive,inactive,inactive,inactive,inactive,inactive,inactive,–,–,–,–
Cc1ccc(NC(N)=O)cc1,inactive,inactive,inactive,inactive,inactive,inactive,inactive,inactive,inactive,inactive,inactive,inactive,inactive,inactive,inactive,inactive,–,–,–,–
CCCOc1ccc(C(=O)OCCN(CC)CC)cc1N,inactive,9.44 µM (active),6.68 µM (active),13.3 µM (active),inactive,inactive,inactive,–,inactive,inactive,–,–,–,–,inactive,–,–,–,–,–
CC(=O)OC1CCC(C(C)(C)C)CC1 (stereo not given),inactive,inactive,inactive,inactive,inactive,inactive,inactive,inactive,inactive,inactive,inactive,inactive,inactive,inactive,inactive,–,inactive,inactive,inactive,inactive
N#CC1(N)CCCCC1,inactive,inactive,inactive,inactive,inactive,inactive,–,inactive,inactive,inactive,inactive,inactive,–,inactive,inactive,–,–,–,–,–
CC(C)(C)OC=O,inactive,inactive,inactive,inactive,inactive,inactive,–,inactive,inactive,inactive,–,–,–,inactive,inactive,–,–,–,–,–
